Screening data (PubChem)
Hits are enriched below; roughly 7.4% of the tested compounds scored in any of these assays.
NPR1 antag: blocks ANP-stimulated signaling of human Npr1 receptor; P16066; HEK293 hNpr1 GloSensor cGMP, ANP-stimulated luminescence; Potency, µM (doses to about 46.3 µM), for the others: at the top dose activity change, negative = inhibition, hits mostly inhibitors; 1.6% of 76,000 active; calls by dose curve; also: nearly all actives have a fitted effect of over 60% in size
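HEK293 cells stably expressing human Npr1 and cGMP GloSensor pGS-40F, loaded 2 h with 2% GloSensor reagent, given compound 30 min at room temperature. Luminescence read before and 20 min after 0.1 nM hNppA.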
HEK293 tox: kills HEK 293 cells; HEK 293 viability, ATP luminescence (CellTiter-Glo), 48-72 h; Potency, µM (top dose mostly 115 µM), without a hit: at the highest dose activity change, negative = cytotoxicity, actives largely listed as inhibitors; 6.6% of 94,000 active; also: nearly all actives have a fitted effect of over 60% in size
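HEK 293 cells seeded at 250 cells/well were exposed to compound for 48 or 72 hr at 37 degree Celsius. Viability taken as ATP content by CellTiter-Glo luminescence.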
FLuc inh: inhibitors of firefly (Photinus pyralis) luciferase | AID 1347043 | 2.5% of 76,000 active | Potency, µM (top dose mostly 115 µM), actives largely listed as inhibitors | P08659 | purified P. pyralis luciferase, luminescence, biochemical; also: nearly all actives have a fitted effect of over 65% in size
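Purified P. pyralis luciferase (10nM final) in 50mM Tris acetate pH 7.5, 10mM Mg acetate, 0.01% Tween-20, 0.05% BSA with 10uM D-luciferin and 10uM ATP. Compounds titrated qHTS. Luminescence imaged on CCD.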
HEK293 viab: reduces viability of HEK-293 SNCA reporter cells; Potency, µM (doses to about 57.1 µM), without a hit: at the highest dose activity change, negative = cytotoxicity, actives largely listed as cytotoxic; 0.12% of 150,000 active; HEK-293-SNCA-luc viability, GF-AFC fluorescence, 24 h; AID 1671193;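 also: 0% = DMSO-treated cells and -100% = medium-only wells without cells; nearly all actives have a fitted effect of over 30% in size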
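HEK-293-SNCA-luc cells (1500/well) plated 24 h, then exposed 24 h to a dilution series; GF-AFC added 30 min at 37C, fluorescence 405/540 nm; normalised to medium-only and DMSO wells, Hill fit.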
3T3 cytotox: kills NIH 3T3 cells. NIH 3T3 viability, CellTiter-Glo ATP luminescence, 48-72 h. Potency, µM (titrated, usually from 96.7 µM), for the others: at the highest dose activity change, negative = cytotoxicity, actives largely listed as inhibitors. 4.3% of 94,000 active. AID 1345082; also: nearly all actives have a fitted effect of over 55% in size
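Viability of NIH 3T3 cells after 48 or 72 hr compound treatment at 37 °C was assessed by CellTiter-Glo, with luminescence imaged following a 10 min room-temperature step.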
SNCA expr inhib: inhibitors of alpha-synuclein (SNCA) gene expression; HEK-293 SNCA-luciferase knock-in, luminescence, 24 h; Potency, µM (series often up to 57.2 µM), inactives show at the top dose activity change, negative = inhibition, usual class: inhibitors; 0.17% of 140,000 active;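 also: plate controls were DMSO cells for no effect and cell-free wells for full effect; nearly all actives have a fitted effect of over 45% in size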
* hit, by the source's call; i = inactive; ? = inconclusive; nt = no result given; [ ] = another dose, or the depositor's remark. Unless noted, calls follow the shape of the dose curve; as a rule, active = well fitted curve in the direction sought with a large enough effect; inconclusive = small, poorly fitted or top-dose-only effect, or another doubt; inactive = no such curve, though single readings can be large; an effect the other way counts as inactive or inconclusive. Unless noted, % is scaled to controls: 0 for no effect and ±100 for the full control effect; potency is read from the fitted curve at half-maximal effect.

SMILES | NPR1 antag | HEK293 tox | FLuc inh | HEK293 viab | 3T3 cytotox | SNCA expr inhib
CCc1cc(=O)n(CC(=O)Nc2cc(OC)c(OC)c(OC)c2)c(-c2ccccc2)n1 | ? | 44.7µM* | i | ? | ? | ?
OCCc1ccc(Nc2cnc3ccc(-c4ccc(F)cc4)nn23)cc1 | -9.2%[70.6 µM] | ? | i | -23.4%[87.6 µM] | ? | -11.7%[87.6 µM]
COc1ccc(-c2cc(N3CCC(NC(=O)c4ccc(F)c(Cl)c4)C3)n[nH]2)cc1 (stereo not given) | 2.4% | ? | i | -24.4% | 39.8µM* | -12.0%
O=C(Cc1ccsc1)N1CCC(c2nc(C3CCOCC3)no2)C1 (stereo not given) | -0.1% | -2.8% | i | 3.1% | 1.4% | 9.4%
CC1=C(C(=O)OC(C)C)C(c2ccccc2Cl)CC(=O)N1Cc1cccc(F)c1 (stereo not given) | 2.7% | 31.6µM* | i | 5.9% | ? | -18.6%
COCCNc1ncc(-c2cccc(N)c2)c2c1OCC2 | -16.8%[70.6 µM] | ? | 25.1µM* | -8.2%[87.6 µM] | ? | 16.8%[87.6 µM]
COc1ccc(C=CC(=O)Nc2ccccc2C(=O)O)cc1OC | nt | nt | nt | -6.5% | nt | 1.52µM*
CC1=C[C@@H](CNC(=O)COCC(=O)O)[C@H](C(C)C)C[C@H]1Cc1nc2ccc(C)cc2[nH]1 | -2.5%[70.6 µM] | -20.1%[172 µM] | i | -2.1%[87.6 µM] | 2.2%[174 µM] | 39.8%[87.6 µM]
CSc1ccc(-c2cccc(C(=O)NCC(=O)NCc3ccc(F)cc3)c2)cc1 | nt | 15.8µM* | nt | -3.4% | ? | -23.8%
COc1ccccc1CCC(=O)N1CCCC2(C1)Nc1cccnc1NC2=NC1CCCC1 (stereo not given) | -2.5% | ? | i | -9.4% | ? | 23.2%
COc1cccc(-c2ncc3c(n2)OCCN(CC2CC2)C3=O)c1OC | 2.8%[70.6 µM] | -26.9%[172 µM] | i | 3.9%[87.6 µM] | 89.1µM* | 21.3%[87.6 µM]
CC(c1cccs1)N(C)C(=O)Nc1ccc(Cl)cc1 (stereo not given) | 0.6%[70.6 µM] | ? | 44.7µM* | -15.2%[87.6 µM] | 79.4µM* | 3.2%[87.6 µM]
CN1C[C@H](C(=O)Nc2ccccc2)C[C@H]1c1cccc(C(F)(F)F)c1 | -15.3%[70.6 µM] | 79.4µM* | i | -21.9%[87.6 µM] | 44.7µM* | ?
O=C(NCc1cccc(Cl)c1)c1cc(-c2ccsc2)c2nncn2n1 | nt | 3.9% | nt | 0.9% | -1.4% | 3.2%
Clc1ccccc1Cc1nc(-c2ccc(OC3CCNC3)cc2)no1 (stereo not given) | 8.0% | 17.8µM* | ? | ? | 12.6µM* | 126.6%
CC(C)(C)NC(=O)C[C@@H]1CCNC[C@@H]1Cc1cc(-c2ccc(F)cc2)on1 | -7.6%[70.6 µM] | ? | i | -8.4%[87.6 µM] | ? | ?
CCc1ccc(CN2CCC(C(=O)Nc3ccc(Oc4cccnc4)cc3)CC2)o1 | ? | ? | i | -14.5% | ? | ?
Cc1cc(C)cc(-c2ccc(CN3CCCC3C(=O)NCCc3ccccc3)cc2)c1 (stereo not given) | nt | 39.8µM* | nt | -18.1% | 31.6µM* | -11.5%
CC[C@@]1(O)CCN(C(=O)c2sc(C)cc2OC)C[C@H]1O | 3.2% | -4.4% | i | 4.3% | -2.5% | 10.5%
O=C(NC1CCCc2c1cnn2-c1ccc(F)cc1F)c1c(F)cccc1Cl (stereo not given) | ? | 35.5µM* | i | -5.4% | ? | 9.2%
COc1cccc(CCC(=O)N2C[C@@H](CO)[C@H](NC(=O)c3ccccc3)C2)c1 | nt | i | nt | -9.8% | -14.9% | 8.1%
O=C(NC1CCN(c2nccc(Nc3ccccc3Cl)n2)CC1)C1CC1 | nt | ? | nt | -1.3% | 28.2µM* | -18.5%
COc1cccc(Nc2ncc3c(n2)C(C)(C(=O)NCc2cccnc2)CC3)c1 (stereo not given) | -1.7%[70.6 µM] | 79.4µM* | i | -33.0%[87.6 µM] | ? | -17.1%[87.6 µM]
CNC(=O)CCn1ncc2cc(OCc3ccccc3-c3ccc(F)c(Cl)c3)ccc21 | ? | 100µM* | ? | ? | 79.4µM* | ?
